Compound activity: PubChem BioAssay, National Center for Advancing Translational Sciences (NCATS)
VACV Venus inh – inhibitors of vaccinia virus (Venus reporter) | Vaccinia virus Venus reporter expression, fluorescence | Potency, µM (titrated, usually from 36.5 µM), inactives show at the top dose activity change, negative = inhibition, most hits filed as inhibitors | 330,000 compounds, 0.46% hits | AID 720580; calls by dose curve; tested in A549 cells; further: on the % scale 0 is the no-effect control and ±100 the full control effect; nearly all actives have a fitted effect of over 30% in size
SARS PLpro yeast – SARS-CoV PLP inhibition in yeast | 330,000 compounds, 0.19% hits | Potency, µM (titrated, usually from 32.9 µM), without a hit: at the top dose activity, positive = growth rescue, usual class: activators | S. cerevisiae expressing SARS-CoV PLpro, growth rescue; calls by dose curve; further: 0% is about no effect; nearly all actives have a fitted effect of over 55% in size
VACV mCherry inh – vaccinia inhibition (mCherry reporter). Vaccinia virus mCherry reporter infection, fluorescence. Potency, µM (doses to about 36.5 µM), for inactives: at the top dose activity change, negative = inhibition, most hits filed as inhibitors. 310,000 compounds, 0.63% hits. AID 720579; calls by dose curve; tested in A549 cells; further: on the % scale 0 is the no-effect control and ±100 the full control effect; nearly all actives have a fitted effect of over 35% in size
AmpC inh no detg – AmpC beta-lactamase inhibition without detergent. AmpC nitrocefin hydrolysis, absorbance 480 nm, 0.0001% Triton. P00811. Potency, µM (top dose mostly 57.1 µM), inactives show top-dose activity change, negative = inhibition, actives largely listed as inhibitors. 330,000 compounds, 0.52% hits;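 further: plate controls were no compound for no effect and no enzyme for full effect; nearly all actives have a fitted effect of over 20% in size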
Target sequence (P00811 whole entry, looked up): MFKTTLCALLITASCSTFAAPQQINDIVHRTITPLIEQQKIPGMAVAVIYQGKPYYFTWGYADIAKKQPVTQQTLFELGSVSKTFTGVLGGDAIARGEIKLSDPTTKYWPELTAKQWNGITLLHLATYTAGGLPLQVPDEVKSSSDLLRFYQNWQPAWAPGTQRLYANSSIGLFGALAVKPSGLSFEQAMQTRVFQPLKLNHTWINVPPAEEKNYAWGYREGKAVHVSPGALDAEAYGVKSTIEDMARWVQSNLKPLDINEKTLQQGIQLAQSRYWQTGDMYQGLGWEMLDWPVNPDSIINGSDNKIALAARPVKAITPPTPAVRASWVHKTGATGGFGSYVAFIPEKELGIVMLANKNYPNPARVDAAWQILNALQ
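20 mM phosphate pH 7.0 + 0.01% (detergent screen) or 0.0001% Triton X-100; 5.3 nM AmpC reagent; cpd preinc 15 min RT; nitrocefin (800 uM stock) to start; A480 q20 s × 4 min; Activity was normalised to no-enzyme and no-compound control wells.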
AmpC detergent – inhibitors of E. coli AmpC beta-lactamase with detergent; AID 485294; Potency, µM (titrated, usually from 114 µM), for inactives: top-dose activity change, negative = inhibition, most hits filed as inhibitors; 370,000 compounds, 0.041% hits; AmpC hydrolysis of nitrocefin, absorbance 480 nm, 0.01% Triton;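 further: 0% = no-compound wells and -100% = no-enzyme wells; nearly all actives have a fitted effect of over 25% in size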
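20 mM phosphate pH 7.0 + 0.01% (detergent screen) or 0.0001% Triton X-100; 5.3 nM AmpC reagent; cpd preinc 15 min RT; nitrocefin (800 uM stock) to start; A480 q20 s × 4 min; Activity was normalised to no-enzyme and no-compound control wells.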
An asterisk follows results filed as active; [ ] = remark or other dose. Compounds with a hit are over-represented: about 1.3% of the library has one in this group of screens. Unless noted, the call rests on the fitted dose curve; in most records, active means well fitted curve in the direction sought with a large enough effect; inconclusive means small, poorly fitted or top-dose-only effect, or another doubt; inactive means no such curve, though single readings can be large; an effect the other way counts as inactive or inconclusive. Potency means the concentration at half of the fitted maximal effect.

Results for NC(=S)N=Nc1c(O)[nH]c2ccccc12 ?
VACV Venus inh: inconclusive; SARS PLpro yeast: inconclusive; VACV mCherry inh: 12.6µM*; AmpC inh no detg: -11.6%; AmpC detergent: inconclusive

Results for COc1ccccc1CCc1nnc(CCC(=O)NCC(C)Oc2cccnc2)o1 (configuration not stated) ?
SARS PLpro yeast: -0.1%; AmpC inh no detg: 8.5%; AmpC detergent: 2.5%

How did CCC(C)N1CC23C=CC(O2)C(C(=O)OC)C3C1=O (configuration not stated) do in these assays?
SARS PLpro yeast: -0.4%; AmpC inh no detg: 22.4µM*; AmpC detergent: 2.3%

Results for CNC[C@@H](CC1CCCCC1)NC[C@H](CC(C)C)NCCc1cccc(C(F)(F)F)c1 ?
VACV Venus inh: inconclusive; SARS PLpro yeast: -13.9%; VACV mCherry inh: 14.1µM*; AmpC inh no detg: 96.1%; AmpC detergent: -21.1%

What do the screens show for `Cc1ccc2nc(SCC(=O)NCC3Cc4cc(-c5ncccc5C)ccc4O3)[nH]c2c1` (configuration not stated)?
VACV Venus inh: -16.6%; VACV mCherry inh: -21.9%

What do the screens show for `CCNC(=S)Nc1ccc(N(c2ccccc2)C(C)C)cc1`?
SARS PLpro yeast: 0.0%; AmpC inh no detg: -2.7%; AmpC detergent: -13.0%

Results for CCCC[C@H]1COCCS(=O)(=O)N1Cc1ccc(C)cc1 ?
VACV Venus inh: 2.24µM*; SARS PLpro yeast: 0.3%; VACV mCherry inh: inconclusive; AmpC inh no detg: 83.7%; AmpC detergent: -14.9%

Results for Cc1cc(C(=O)NNC(=O)Nc2ccc(Cl)cc2)no1 ?
VACV Venus inh: -2.2%[7.34 µM]; SARS PLpro yeast: 3.3%; VACV mCherry inh: -2.9%[7.34 µM]; AmpC inh no detg: -22.0%; AmpC detergent: 3.1%

How did O=Nc1c(-c2c(O)[nH]c3cc(Br)ccc23)[nH]c2ccccc12 do in these assays?
VACV Venus inh: -7.9%; SARS PLpro yeast: -29.5%; VACV mCherry inh: inconclusive; AmpC inh no detg: 5.62µM*; AmpC detergent: inconclusive

What do the screens show for `COc1ccc(/C=C2\CCc3ccccc3C2=O)cc1O`?
VACV Venus inh: inconclusive; SARS PLpro yeast: -9.7%; VACV mCherry inh: 11.2µM*; AmpC inh no detg: -26.1%; AmpC detergent: inconclusive

What do the screens show for `O=C(NCc1cccnc1)/C(=C\c1ccc(-c2ccc(Cl)c(Cl)c2)o1)S(=O)(=O)c1ccccc1`?
VACV Venus inh: 11.2µM*; SARS PLpro yeast: -21.0%; VACV mCherry inh: inconclusive; AmpC inh no detg: 25.8%; AmpC detergent: 4.0%

What do the screens show for `Cc1cccc(/C=N/NC(=O)c2ccc(NC(=O)c3ccc(F)cc3)cc2)n1`?
VACV Venus inh: -13.3%; SARS PLpro yeast: -0.4%; VACV mCherry inh: -19.4%; AmpC inh no detg: 17.8µM*; AmpC detergent: -1.4%

Results for Cc1ccc(F)cc1S(=O)(=O)NCc1nc(N2CCCC2)c2cccc(C)c2n1 ?
VACV Venus inh: -15.3%; VACV mCherry inh: inactive

What do the screens show for `Oc1ccc(Br)cc1CNc1cccc2cccnc12`?
VACV Venus inh: -15.9%; SARS PLpro yeast: -25.5%; VACV mCherry inh: inconclusive; AmpC inh no detg: 38.8%; AmpC detergent: inconclusive

Results for CC[C@H]1OC(=O)[C@H](C)C(=O)[C@H](C)[C@@H](O[C@@H]2O[C@H](C)C[C@H](N(C)C)[C@H]2O)[C@](C)(OC)C[C@@H](C)C(=O)[C@H](C)[C@H]2N(CCCCn3cnc(-c4cccnc4)c3)C(=O)O[C@]12C ?
VACV Venus inh: -8.2%; VACV mCherry inh: -14.0%

What do the screens show for `O=C(O)CSc1nnc(CSc2nc3ccccc3s2)n1-c1ccccc1`?
VACV Venus inh: -11.5%; SARS PLpro yeast: 5.1%; VACV mCherry inh: -0.8%; AmpC inh no detg: -12.6%; AmpC detergent: -0.5%

What do the screens show for `CC(C)C(NS(C)(=O)=O)c1nnc2n1CCN(Cc1cccc3ncccc13)CC2` (configuration not stated)?
VACV Venus inh: -2.7%; VACV mCherry inh: -0.2%

Results for Cc1ccc(C)c(NC(=O)CSc2n[nH]c(-c3ccccn3)n2)c1 ?
VACV Venus inh: inconclusive; SARS PLpro yeast: 1.6%; VACV mCherry inh: 7.94µM*; AmpC inh no detg: -25.3%; AmpC detergent: -9.1%

What do the screens show for `CC(C)n1c(=O)c(C=Nc2ccc(S(N)(=O)=O)cc2)c(O)n(Cc2ccco2)c1=O`?
VACV Venus inh: -1.8%; SARS PLpro yeast: -14.1%; VACV mCherry inh: inactive; AmpC inh no detg: 22.4µM*; AmpC detergent: -9.0%
